The campaign covered roughly 340,000 compounds. About 6,900 (2%) were called active. This is one part of a sample in which actives are shown more often than they occur. Cut-off read from the data, not from the text of the source: active = inhibition above about 30%; inactive = below that, where a call was filed.
Molecular target: D(2) dopamine receptor (Homo sapiens) (UniProt P14416)
Test: HTS Assay for Allosteric Antagonists of the Human D2 Dopamine Receptor: Primary Screen for Antagonists; note: 0% is about no effect
Conditions: HEK293 TREx D2 cells, calcium flux, dopamine EC80; at 10 µM; hits give high values
Summary of the method: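 HEK293 T-REx D2 cells, tet-induced, calcium dye no-wash. Cpd pintool add, 180 s kinetic, then EC80 DA, 180 s kinetic. Ca flux read.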

D(2) dopamine receptor (Homo sapiens), sequence (P14416 whole entry, looked up): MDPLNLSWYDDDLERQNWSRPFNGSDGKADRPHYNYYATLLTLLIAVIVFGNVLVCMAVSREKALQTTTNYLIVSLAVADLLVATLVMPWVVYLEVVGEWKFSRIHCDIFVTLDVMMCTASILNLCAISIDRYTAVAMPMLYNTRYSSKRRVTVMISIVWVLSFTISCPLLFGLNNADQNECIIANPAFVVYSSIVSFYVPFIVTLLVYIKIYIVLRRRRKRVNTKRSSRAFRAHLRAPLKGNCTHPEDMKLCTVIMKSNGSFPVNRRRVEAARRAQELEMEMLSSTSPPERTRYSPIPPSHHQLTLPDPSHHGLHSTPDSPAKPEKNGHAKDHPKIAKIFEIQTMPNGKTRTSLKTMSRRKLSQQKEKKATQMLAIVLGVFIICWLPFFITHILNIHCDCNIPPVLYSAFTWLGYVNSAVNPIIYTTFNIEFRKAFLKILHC

Structure (SMILES)	inhibition
N#Cc1ccc(OCC(=O)NC(=O)NC2CCS(=O)(=O)C2)cc1 (stereo unspecified)	39.2% (active)
CCOC(=O)c1sc2nc(SC)nc(-c3ccccc3)c2c1N	30.8% (active)
Cc1cc(C)cc(NC(=O)COC(=O)c2cc(C)oc2C)c1	-1.43% (inactive)
COc1ccc(NC(=O)CN(C)C(=O)c2cccc(S(=O)(=O)N3CCN(c4ccccc4)CC3)c2)cc1	-9.07% (inactive)
Cc1nnc(SC(C)C(=O)Nc2ccc(S(=O)(=O)NC3CCCCC3)cc2)s1 (stereo unspecified)	61.3% (active)
CCn1c(C)nc2c1C(=O)c1ccccc1C2=O	34.8% (active)
O=C(Nc1ccncc1)c1ccc([N+](=O)[O-])cc1Cl	0.87% (inactive)
CC(CN1CCOCC1)OC(=O)c1ccc(C(C)(C)C)cc1 (stereo unspecified)	70.8% (active)
Cc1csc(=O)n1CCC(=O)OCC(=O)NNC(=O)c1ccc(Br)cc1	-9.52% (inactive)
Cc1nn(CC(=O)N2CCCCC2)c(=O)c2nn(-c3ccccc3)c(C)c12	20.3% (inactive)
CCN(CC(=O)Nc1ccc(S(=O)(=O)N2CCCC2)cc1)CC(=O)Nc1cccc(OC)c1	-1.82% (inactive)
CC(=O)NC12CC3CC(C1)CC(C(=O)N1CCN(S(=O)(=O)c4cccs4)CC1)(C3)C2	-3.14% (inactive)
C[C@@H]1NC(=O)[C@@]2(C)[C@@H](c3ccccc3)[C@H]3COc4ccccc4[C@@H]3N2C1=O	-7.78% (inactive)
CCOC(=O)N1CCN(C(=O)C2CCN(S(=O)(=O)c3cc(Cl)ccc3OCC)CC2)CC1	-9.59% (inactive)
COc1ccc(CC(=O)Nc2c3c(nn2-c2cccc(Cl)c2)CS(=O)C3)cc1 (stereo unspecified)	-9.37% (inactive)
COc1cccc2c(=O)n(CC(=O)N3CCCCCC3)ccc12	5.43% (inactive)
O=C(NCc1ccccc1CN1CCCC1)C1CCN(S(=O)(=O)c2ccc(Cl)cc2)CC1	9.19% (inactive)
C=C(C)CNc1cc(S(=O)(=O)N2CCOCC2)ccc1Oc1ccccc1	-1.1% (inactive)
COc1ccccc1C(=O)NC(CCSC)C(=O)NNC(=O)c1csc(N2CCOCC2)n1 (stereo unspecified)	6.58% (inactive)
S=C(NCCc1ccccc1)NCc1ccccc1Cl	-2.45% (inactive)
Cc1ccsc1C(C(=O)NC1CCCCC1)N(C(=O)Cc1cccs1)C1CC1 (stereo unspecified)	2.03% (inactive)
COc1cccc(OCCCN2CCCCCC2)c1	-12.6% (inactive)
Cn1c(N)c(C(=O)COC(=O)/C=C/c2cccc(C(F)(F)F)c2)c(=O)n(C)c1=O	-16.8% (inactive)
COc1ccc(Nc2ncnc3sc(-c4ccccc4)cc23)c(OC)c1	-16.4% (inactive)
CSc1ccc(CCNC(=O)CS(=O)(=O)Cc2nc(-c3ccccc3F)oc2C)cc1	-16.4% (inactive)
Cc1cc(C)c(S(=O)(=O)N2CCC(C(=O)OCc3c(C)noc3C)CC2)c(C)c1	7.04% (inactive)

From PubChem BioAssay AID485344 (National Center for Advancing Translational Sciences (NCATS), 2010)
